Compound activity deposited in PubChem by National Center for Advancing Translational Sciences (NCATS).
D1 ag: activates the human D1 dopamine receptor | activation, % at 2 µM | AID 504660 | P21728 | HEK293 T-REx D1 cells, calcium flux, agonist mode | actives 1% (n = 360,000); in the data active means activation above about 30%; further: 0% is about no effect
Target sequence (P21728 whole entry, looked up): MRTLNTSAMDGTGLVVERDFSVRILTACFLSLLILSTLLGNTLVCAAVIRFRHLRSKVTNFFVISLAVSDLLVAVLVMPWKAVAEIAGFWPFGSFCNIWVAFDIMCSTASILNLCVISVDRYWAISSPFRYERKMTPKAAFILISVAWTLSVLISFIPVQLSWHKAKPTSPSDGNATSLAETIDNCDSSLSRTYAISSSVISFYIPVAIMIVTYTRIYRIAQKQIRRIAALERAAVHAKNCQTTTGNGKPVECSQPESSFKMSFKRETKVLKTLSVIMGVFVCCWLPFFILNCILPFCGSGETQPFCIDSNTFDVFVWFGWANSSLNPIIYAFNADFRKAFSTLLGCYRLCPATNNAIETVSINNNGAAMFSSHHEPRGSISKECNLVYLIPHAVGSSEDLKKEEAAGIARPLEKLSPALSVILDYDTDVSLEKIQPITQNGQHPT
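Tetracycline-induced HEK293 TREx D1 cells, force-coupled to calcium signalling, were dye-loaded with a no-wash calcium kit. Compound was pin-added after a 10 s baseline. Fluorescence was read kinetically at 1 cycle/s for 180 s, with calcium rises flagged as agonism.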
D1 potentiator: potentiators of human D1 dopamine receptor; P21728; HEK293 TREx D1 cells, calcium flux, dopamine EC20 potentiation; potentiation, % at 10 µM; actives 0.036% (n = 360,000); in the data active means potentiation above about 30%; further: 0% is about no effect
DRD3 antagonist: D3 dopamine receptor (human) antagonism | D3R cells, DiscoveRx beta-arrestin luminescence, antagonist mode; hits give low values | max response, negative = inhibition, % | AID 652054 | actives 2.5% (n = 360,000) | P35462; in the data active means max response below about -50%; inconclusive means no clear call, values can overlap the other calls; further: on the % scale 0 is the no-effect control and ±100 the full control effect
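Cells expressing the human receptor were seeded at 1500 cells/well, incubated overnight at 37 degrees C in 5% CO2, then exposed to library compounds with dopamine controls for 90 minutes at 37 degrees C before luminescent detection.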
D3 ag: D3 dopamine receptor (human) agonism; max activation, %; actives 0.58% (n = 410,000); D3R DiscoveRx beta-arrestin cells, luminescence, 90 min; in the data active means max activation above about 30%; further: 0% is about no effect
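Agonist mode: compounds and dopamine controls were applied to plated cells for 90 min at 37 degrees C after an overnight attachment at 1500 cells/well. Luminescent read-out followed 30 - 60 minutes at room temperature with DiscoveRx detection reagent.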
D1 antagonist: blocks dopamine activation of the human D1 receptor. actives 3.2% (n = 360,000). P21728. HEK293 TREx D1 cells, calcium flux, dopamine EC80; hits give low values. activity change, negative = inhibition, % at 10 µM; in the data active means activity change below about -30%; further: on the % scale 0 is the no-effect control and ±100 the full control effect
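Tetracycline-induced HEK293 T-REx cells with force-coupled D1 receptor were loaded with a no-wash calcium dye. Compound was added after a 10 s baseline and read kinetically for 180 s; EC80 dopamine was then added and calcium flux followed another 180 s.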
Starred values were filed as active, the others as inactive; ? = inconclusive; · = not tested or not shown; ! = repeats disagree. Compounds with a hit are over-represented: about 6.1% of the library has one in this group of screens.

SMILES	D1 ag	D1 potentiator	DRD3 antagonist	D3 ag	D1 antagonist
COc1ccc(-c2nn(-c3ccccc3)cc2/C=N/O)cc1OC	1	-9	1	0	1
COc1cc(-c2nc(SCC(=O)Nc3ccc(C)cc3)c(-c3ccc(F)cc3)[nH]2)cc(OC)c1OC	4	-5	·	-15	-35*
O=S(=O)(c1ccc(Br)cc1)c1nnn2c1nc(NCc1cccs1)c1sccc12	6	-6	·	7	-5
CSc1ccc(CCNC(=O)NCc2noc3ccccc23)cc1	-1	-2	·	-2	-1
COCOc1cccc(CN2CCC(C)(Oc3cccc(C#N)c3)C2)c1 (stereo unspecified)	·	·	-50*	-18	·
Cc1ccc(CN2CCC(C(=O)NCCC(C)C)CC2)o1	1	-1	-64*	-6	4
CCOc1ccc(CNC(=O)c2cccc(NC(=O)N3CCSc4ncccc43)c2)cc1OC	2	-3	·	16	-25
CCOC(=O)CC(NC(=O)CCc1c(C)nc2c(c1C)c(=O)n(C)c(=O)n2C)c1ccc(OCC)c(OC)c1 (stereo unspecified)	0	-4	·	2	-33*
CCN(CC)C(=O)C(C(=O)c1cccc([N+](=O)[O-])c1)n1cc(Cl)ccc1=O (stereo unspecified)	1	-2	-7	-2	-37*
COc1ccccc1NC(c1cccnc1)c1ccc2cccnc2c1O (stereo unspecified)	1	1	?	0	-2
CN1C(=O)/C(=C2\SC(N3CCCCCC3)=NC2=O)c2ccccc21	1	-3	-67*	2	10
CC(=O)Nc1cccc(C(=O)OCC(=O)c2ccc(S(=O)(=O)N3CCCCC3)cc2)c1	8	-4	5	-5	-37*
CN(C)CCCC1Sc2ccccc2Sc2ccccc21 (stereo unspecified)	·	·	-69*	-40	·
N#CC1=C(N)Oc2cc(O)c(Cl)cc2C1c1ccccc1F (stereo unspecified)	166*	15	55	2	0
CSCCC(NS(=O)(=O)c1ccc2c(c1)oc(=O)n2C)C(=O)NCCc1ccc(C)cc1 (stereo unspecified)	0	-3	·	-15	15
CCCCCCCN1CCN=C1N(C)C	0	-5	10	-3	-35*
O=C(Nc1ccc(N2CCOCC2)c(Cl)c1)c1ccccc1Cl	1	-3	-53*	1	6
Nc1ccc(C#Cc2ccc3oc4ccccc4c(=O)c3c2)cc1	·	·	169	59*	·
Cc1ccc(S(=O)(=O)N2CCN(C(=O)COC(=O)/C=C/c3ccc(F)cc3)CC2)c(C)c1	7	-2	-5	13	-38*
Nc1nc(Cl)nc2c1ncn2[C@H]1C[C@H](O)[C@@H](CO)O1	0	-3	-80*	14	16
O=C(Nc1ccc(Cc2ccncc2)cc1)c1ccc(S(=O)(=O)N2CCOCC2)cc1	16	-3	10	-1	-41*
Cc1ccc(Cl)cc1NC(=O)/C(C#N)=C/c1c(C)n(Cc2ccccc2)c2ccccc12	13	2	·	-10	-10
Cc1cc(C)cc(OCC(=O)NCc2nc(-c3ccccc3)no2)c1	26	-3	?	1	-58*
Oc1ccc(/C=N/N(c2ccccc2)c2ccccc2)c(O)c1O	1	-4	·	·	-9
Cc1ccc(S(=O)(=O)N(CC(=O)Nc2cccc(N(C)S(C)(=O)=O)c2)c2ccc(Cl)c(Cl)c2)cc1	4	-12	-22	-22	-32*
SMILES	D1 ag	D1 potentiator	DRD3 antagonist	D3 ag	D1 antagonist
COCCNC(=O)c1c(C)cc(C)cc1C	1	2	-77*	0	-6
CN1CCN(C(=O)Cn2c(-c3cccs3)cc3ccccc32)CC1	-1	0	·	3	7
O=C1CCCN1c1ncc(S(=O)(=O)c2ccc([N+](=O)[O-])cc2)s1	13	-4	3	7	-47*
Nc1cc(N)nc(SCCOc2ccccc2F)n1	0	1	27	2	1
CCOc1ccc(NS(=O)(=O)c2ccc(C(=O)N3CCCCC3)cc2)cc1	50*	-9	12	4	-15
CCc1ccc2c(CN(C)Cc3ccccc3OC)cc(=O)oc2c1	3	-6	1	-10	-31*
CC(CNC(=O)c1ccc2nc(CCc3ccccc3)oc2c1)c1ccccc1 (stereo unspecified)	21	-2	·	-14	-8
N#CCCN(CCN1CCCC1)S(=O)(=O)c1ccc(-c2ccc([N+](=O)[O-])cc2)cc1	39*	-6	6	-1	0
COc1ccc(CN(C(=O)Cc2c[nH]c3ccccc23)C(C(=O)NC2CCCCC2)c2ccc(C)o2)cc1 (stereo unspecified)	3	-3	31	0	-18
CCOC(=O)c1[nH]c2c(c1Cc1ccccc1)C(=O)CC(c1ccccc1)C2 (stereo unspecified)	5	-3	·	-9	3
COCc1cc(C)nc(OCC(=O)N/N=C/c2ccc(C)cc2)c1C#N	3	-2	-9	-15	-57*
Cc1ccc(NC(=O)CN2C=NS(=O)(=O)c3ccccc32)cc1	0	-1	·	-10	12
CCOC(=O)c1c(NC(=O)C(C)Sc2cn(CCNC(=O)c3c(F)cccc3F)c3ccccc23)sc2c1CCC2 (stereo unspecified)	-1	-3	·	9	14
COc1ccc(C)cc1S(=O)(=O)N1CCOCC1	0	0	1	1	-8
COc1ccc(NC(=O)c2c(NCc3ccc(OC)c(OC)c3OC)sc3c2CCC3)c(OC)c1	0	-1	·	-1	-8
CCN1CCN(CCCOc2ccc(Cl)cc2Br)CC1	59*	-8	?	-11	-22
Cc1cc(-c2ccc(C)c(S(=O)(=O)NCCc3ccco3)c2)on1	2	-2	-16	-12	-34*
O=C(Nc1ccccc1N1CCOCC1)c1cc(Br)c(Br)s1	3	3	6	-5	-31*
COC(=O)c1ccccc1NC(=S)N(Cc1ccc2c(c1)OCO2)Cc1cc2ccc(C)cc2[nH]c1=O	5	-1	13	-6	8
COc1ccc(CNC(=O)c2cc3c(=O)n(Cc4ccco4)ccc3nc2C)cc1	1	-7	·	24	-35*
CC(=O)Nc1ccc(S(=O)(=O)N2CCC(C(=O)c3ccc(Cl)cc3)CC2)cc1	7	-9	0	-5	-44*
O=C(NCCN1CCC(n2c(=O)[nH]c3ccccc32)CC1)c1ccccc1C(F)(F)F	·	·	-77*	-13	·
Cc1ccc(-n2nc(C)c3c(C(=O)Nc4ccc(C)cc4Cl)cc(C)nc32)cc1	2	-3	·	-1	-9
COc1ccc(OC)c(NC(=O)COc2coc(CN3CCCc4ccccc43)cc2=O)c1	7	-6	12	3	-9
O=C1NCCN(Cc2ccc(F)cc2)C1=O	-2	-1	·	8	-41*
CC(C)(C)CNC(=O)c1cccc2c1C(=O)c1ccc(N3CCCC3)cc1S2(=O)=O	·	·	70	23	·
COc1ccc(C2=NC(C)(C)N(CC(=O)Nc3cccc(C)c3)C2=O)cc1	3	0	·	5	-6
